Data taken from PubChem BioAssay AID624136 (Broad Institute, 2012).
The whole screen tested about 17,000 compounds, of which about 75 (0.4%) were called active.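 Rule for the calls: active = compounds whose four printed spots each glow above background more than chance allows, each with a p-value under 7%; inactive = the rest.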 The entries come from a sample that favours actives as a whole.

test system: mutant tumor protein p53 (GST-tagged), Homo sapiens; assay: small molecules binding GST-tagged mutant p53 – biochemical, small molecule microarray, anti-GST fluorescence, primary screen (AID 624136)

| SMILES | outcome |
| --- | --- |
| C[C@H](CO)N1C[C@H](C)[C@H](CN(C)C(=O)Nc2ccccc2)Oc2ccc(NC(=O)C3CC3)cc2CC1=O | inactive |
| C[C@@H]1CN([C@H](C)CO)C(=O)CCCn2cc(nn2)CO[C@@H]1CN(C)C(=O)c1ccc2ccn(C)c2c1 | inactive |
| C[C@H](CO)N1C[C@H](C)[C@@H](CN(C)Cc2ccc(C(=O)O)cc2)Oc2ccc(NC(=O)Cn3cnnn3)cc2CC1=O | inactive |
| C[C@@H]1CCCCO[C@@H](CN(C)S(=O)(=O)c2ccccc2)[C@H](C)CN([C@H](C)CO)C(=O)c2cc(NC(=O)CCC(F)(F)F)ccc2O1 | inactive |
| Cc1noc(C)c1S(=O)(=O)Nc1ccc2c(c1)C(=O)N([C@@H](C)CO)C[C@@H](C)[C@@H](CN(C)Cc1ccccc1)OCCCC[C@H](C)O2 | inactive |
| COc1ccc(C)cc1NC(=O)CSc1nc(SC)ns1 | inactive |
| C[C@H](CO)N1C[C@H](C)[C@H](CN(C)C(=O)c2ccccc2)OCCCC[C@H](C)Oc2ccc(NS(C)(=O)=O)cc2C1=O | inactive |
| Cc1ccc(C)c(S(=O)(=O)NC(C)C(=O)Nc2ccc(Br)cc2F)c1 (configuration not stated) | inactive |
| COc1ccc(CN(C)C[C@@H]2Oc3ccc(NC(=O)Nc4ccc(OC)cc4)cc3CC(=O)N([C@H](C)CO)C[C@H]2C)cc1 | inactive |
| N#Cc1c(-c2ccccc2)cc(-c2ccccc2)nc1SCC(=O)O | inactive |
| O=c1cc(CSc2nnnn2-c2ccccc2)[nH]c(=S)[nH]1 | inactive |
| C[C@H]1CN([C@@H](C)CO)C(=O)c2cc(NC(=O)Nc3ccccc3)ccc2O[C@@H]1CN(C)C(=O)Nc1ccccc1 | inactive |
| C[C@H](CO)N1C[C@H](C)[C@@H](CN(C)CC2CC2)Oc2ccc(NS(=O)(=O)c3cn(C)cn3)cc2CC1=O | inactive |
| COc1ccc(C#Cc2ccc3c(c2)[C@]2(C(=O)N3)[C@H](c3ccccc3OCCO)N3[C@H](c4ccccc4)[C@H](c4ccccc4)OC(=O)[C@H]3[C@@H]2C(=O)N2CCCCCCC2)cc1 | active |
| CCC(=O)O[C@]1(C(=O)CCl)[C@@H](C)CC2C3CCC4=CC(=O)C=C[C@]4(C)[C@@]3(F)[C@@H](O)C[C@@]21C (some centres not stated) | inactive |
| OCCNc1nc(Nc2ccc(Cl)cc2)nc(N2CCCCC2)n1 | inactive |
| C[C@@H]1CCCCO[C@H](CN(C)C(=O)c2ccccc2)[C@H](C)CN([C@@H](C)CO)C(=O)c2cc(NC(=O)Nc3ccc4c(c3)OCO4)ccc2O1 | inactive |
| COc1ccc(NC(=O)Nc2cccc3c2O[C@@H](CN(C)Cc2ccncc2)[C@H](C)CN([C@H](C)CO)C3=O)cc1 | inactive |
| C[C@H](CO)N1C[C@H](C)[C@@H](CN(C)C)Oc2ccc(NS(=O)(=O)c3cccs3)cc2C1=O | inactive |
| COc1ccc(CN(C)C[C@H]2Oc3c(NS(=O)(=O)c4ccc(Cl)cc4)cccc3C(=O)N([C@H](C)CO)C[C@@H]2C)cc1 | inactive |
| COc1ccc(S(=O)(=O)Nc2ccc3c(c2)CC(=O)N([C@H](C)CO)C[C@H](C)[C@@H](CN(C)C)O3)cc1 | inactive |
| C[C@@H]1CCCCO[C@H](CN(C)C(=O)Nc2ccccc2)[C@H](C)CN([C@H](C)CO)C(=O)c2cc(N(C)C)ccc2O1 | inactive |
| COc1ccc(S(=O)(=O)N(C)C[C@H]2OCCCC[C@@H](C)Oc3ccc(NC(=O)CCC(F)(F)F)cc3C(=O)N([C@@H](C)CO)C[C@H]2C)cc1 | inactive |
| CC(=O)c1cccc(NC(=O)c2ccc(CNS(=O)(=O)c3ccc(C(C)(C)C)cc3)cc2)c1 | inactive |

| SMILES | outcome |
| --- | --- |
| C[C@H](CO)N1C[C@H](C)[C@H](CN(C)C(=O)Nc2ccc(C(F)(F)F)cc2)Oc2ccc(NS(C)(=O)=O)cc2CC1=O | inactive |
| COc1ccc2nc(SCC(=O)Nc3ccc(I)cc3)[nH]c2c1 | inactive |
| C[C@H]1CN([C@@H](C)CO)C(=O)Cc2cc(NC(=O)Nc3ccc4c(c3)OCO4)ccc2O[C@H]1CN(C)CC1CC1 | inactive |
| COc1ccc(CN(C)C[C@@H]2Oc3ccc(NC(=O)Nc4ccc(OC)cc4)cc3C(=O)N([C@H](C)CO)C[C@H]2C)cc1 | inactive |
| C[C@H](CO)N1C[C@H](C)[C@H](CN(C)Cc2ccccc2)OCCCC[C@H](C)Oc2ccc(NC(=O)CCC(F)(F)F)cc2C1=O | inactive |
| Cc1noc(C)c1NC(=O)N(C)C[C@H]1Oc2ccc(N(C)C)cc2CC(=O)N([C@H](C)CO)C[C@H]1C | inactive |
| C[C@H]1CN([C@@H](C)CO)C(=O)Cc2cc(NC(=O)NC3CCCCC3)ccc2O[C@H]1CN(C)S(=O)(=O)c1ccccc1 | inactive |
| COc1ccc(C#Cc2ccc3c(c2)[C@]2(C(=O)N3)[C@H](C(=O)N3CCCCCCC3)[C@H]3C(=O)O[C@H](c4ccccc4)[C@H](c4ccccc4)N3[C@@H]2c2ccc(O)cc2)cc1 | inactive |
| COc1ccc(S(=O)(=O)Nc2ccc3c(c2)CC(=O)N([C@@H](C)CO)C[C@@H](C)[C@@H](CN(C)C)O3)cc1 | inactive |
| CNC[C@H]1Oc2ccc(NC(=O)Nc3ccc4c(c3)OCO4)cc2CC(=O)N([C@H](C)CO)C[C@H]1C | inactive |
| CC(C)NC(=O)Nc1ccc2c(c1)C(=O)N([C@@H](C)CO)C[C@H](C)[C@H](CN(C)C(=O)Nc1ccc(F)cc1)OCCCC[C@@H](C)O2 | inactive |
| COc1ccc(NC(=O)Nc2ccc3c(c2)C(=O)N([C@H](C)CO)C[C@H](C)[C@@H](CN(C)S(=O)(=O)c2ccc(OC)cc2)OCCCC[C@H](C)O3)cc1 | inactive |
| O=C(C1=C[C@H](C2CC2)C[C@H](OCc2ccc(CO)cc2)O1)N1CCN(Cc2ccccc2)CC1 | inactive |
| C[C@@H]1CN([C@@H](C)CO)C(=O)c2cccc(NC(=O)Nc3ccc(C(F)(F)F)cc3)c2O[C@@H]1CN(C)S(=O)(=O)c1cccs1 | inactive |
| C[C@H](CO)N1C[C@H](C)[C@@H](CN(C)C(=O)Nc2ccccc2)Oc2ccc(NC(=O)C3CC3)cc2CC1=O | inactive |
| O=C(OCC1OC(Oc2ccc(O)cc2COC(=O)C2(O)C(O)CCC(O)C2O)C(O)C(O)C1O)c1ccccc1 (configuration not stated) | inactive |
| CCC(=O)Nc1cccc(NC(=O)COc2ccc(Br)cc2)c1 | inactive |
| COc1ccc(-c2cc(C(=O)N3CCCC3C(=O)O)c(C)o2)cc1OC (configuration not stated) | inactive |
| C[C@@H]1CN([C@@H](C)CO)C(=O)Cc2cc(NS(C)(=O)=O)ccc2O[C@H]1CN(C)C(=O)Nc1ccccc1 | inactive |
| Cc1ccc(C(=O)C2C(=O)C(=O)N(Cc3cccnc3)C2c2ccc(Cl)c(Cl)c2)o1 (configuration not stated) | inactive |
| C[C@H]1CCCCO[C@@H](CN(C)C(=O)C2CCCCC2)[C@@H](C)CN([C@@H](C)CO)C(=O)c2cc(NS(=O)(=O)c3cccs3)ccc2O1 | inactive |
| Cc1noc(C)c1S(=O)(=O)Nc1ccc2c(c1)CC(=O)N([C@@H](C)CO)C[C@@H](C)[C@H](CN(C)C)O2 | inactive |
| C[C@H]1CN([C@@H](C)CO)C(=O)Cc2cc(NS(C)(=O)=O)ccc2O[C@@H]1CN(C)CC1CC1 | inactive |
| Cc1noc(C)c1NC(=O)N(C)C[C@@H]1Oc2ccc(NC(=O)CCN3CCOCC3)cc2CC(=O)N([C@H](C)CO)C[C@@H]1C | inactive |

| SMILES | outcome |
| --- | --- |
| C[C@H](CO)N1C[C@H](C)[C@H](CN(C)C(=O)Nc2ccc3c(c2)OCO3)Oc2ncc(Br)cc2C1=O | inactive |
| COc1ccc(S(=O)(=O)N(C)C[C@@H]2Oc3ccc(NC(=O)CCC(F)(F)F)cc3C(=O)N([C@@H](C)CO)C[C@@H]2C)cc1 | inactive |
| C[C@H](CO)N1C[C@H](C)[C@@H](CN(C)CC2CCCCC2)Oc2ccc(NC(=O)Cn3cnnn3)cc2CC1=O | inactive |
| C[C@H](CO)N1C[C@H](C)[C@H](CN(C)S(=O)(=O)c2cn(C)cn2)Oc2c(NC(=O)c3ccncc3)cccc2C1=O | inactive |
| Cc1cc(C(=O)Nc2cccc3c2O[C@@H](CN(C)C(=O)Nc2ccc(F)cc2)[C@H](C)CN([C@@H](C)CO)C3=O)n(C)n1 | inactive |
| C[C@H](CO)N1C[C@H](C)[C@H](CN(C)C)Oc2ncc(C#Cc3ccc(F)cc3)cc2C1=O | inactive |
| C[C@H](CO)N1C[C@H](C)[C@H](CN(C)C)Oc2ccc(NC(=O)Cc3ccccc3)cc2CC1=O | inactive |
| C[C@H]1CN([C@@H](C)CO)C(=O)c2cccc(NC(=O)C3CCOCC3)c2O[C@@H]1CN(C)C(=O)Nc1cccc2ccccc12 | inactive |
| C[C@@H]1CCCCO[C@H](CN(C)C(=O)NC2CCCCC2)[C@H](C)CN([C@@H](C)CO)C(=O)c2cc(NC(=O)C3CCCCC3)ccc2O1 | inactive |
| O=C1O[C@@H](c2ccccc2)[C@@H](c2ccccc2)N2[C@@H](c3ccccc3OCCO)[C@]3(C(=O)Nc4ccccc43)[C@@H](C(=O)N3CCCCCCC3)[C@H]12 | active |
| C[C@H](CO)N1C[C@H](C)[C@@H](CN(C)Cc2ccc(Cl)c(Cl)c2)Oc2c(NC(=O)C3CCCCC3)cccc2C1=O | inactive |
| COC(=O)C1=CO[C@@H](O[C@@H]2O[C@H](CO)[C@@H](O)[C@H](O)[C@H]2O)[C@@H]2[C@@](C)(O)[C@@H](OC(=O)/C=C/c3ccc(OC)c(OC)c3)C[C@]12O | inactive |
| COC(=O)c1c(C)n(CCNc2ccc([N+](=O)[O-])cc2)c2ccc(O)cc12 | inactive |
| COc1cc([C@H](Cc2ccccc2)NC(C)=O)oc(=O)c1 | inactive |
| C[C@@H]1CN([C@@H](C)CO)C(=O)c2cccc(NS(=O)(=O)c3ccc(F)cc3)c2O[C@H]1CN(C)C(=O)NC1CCCCC1 | inactive |
| CO[C@H]1C(=O)c2c(O)c(CC=C(C)C)c(O)c(CC=C(C)C)c2O[C@@H]1c1ccc(O)cc1 | inactive |
| C[C@H](CO)N1C[C@H](C)[C@@H](CN(C)C(=O)NC2CCCCC2)Oc2ccc(NC(=O)c3ccncc3)cc2CC1=O | inactive |
| Cc1noc(C)c1S(=O)(=O)N(C)C[C@H]1Oc2ccc(NC(=O)CCN3CCOCC3)cc2CC(=O)N([C@H](C)CO)C[C@H]1C | inactive |
| Cc1noc(C)c1S(=O)(=O)N(C)C[C@@H]1Oc2ccc(NC(=O)C3CC3)cc2CC(=O)N([C@@H](C)CO)C[C@@H]1C | inactive |
| CC(C)NC(=O)N(C)C[C@@H]1OCCCC[C@@H](C)Oc2ccc(NC(=O)Cc3ccccc3)cc2C(=O)N([C@H](C)CO)C[C@H]1C | inactive |
| C[C@@H]1CN([C@H](C)CO)C(=O)c2cccc(NS(=O)(=O)c3ccc(Cl)cc3)c2O[C@@H]1CN(C)CC1CC1 | inactive |
| O=C(C1=C[C@H](c2ccc(C(F)(F)F)cc2)C[C@H](OCc2ccc(CO)cc2)O1)N1CCN(Cc2ccccc2)CC1 | inactive |
| C[C@H]1CN([C@@H](C)CO)C(=O)c2cccc(NS(=O)(=O)c3ccccc3)c2O[C@@H]1CN(C)C(=O)Nc1ccc(C(F)(F)F)cc1 | inactive |
| C=CC(C)(O)CCC1(C)C2=C(C(OC(C)=O)C(OC(C)=O)C1C)C(C)(C)CCC2 (configuration not stated) | inactive |
